Hits are enriched below; roughly 12% of the tested compounds scored in any of these assays.
PostGolgi yeast = growth inhibition of a yeast mutant, post-Golgi transport screen; post-Golgi transport phenotypic cell assay; inhibition, % at 10 µM; actives 0.9% (n = 98,000); AID 739;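 also: yeast cells grown in 1536-well plates; yeast grown about 18 h at 30C before absorbance read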
D1 mod = allosterically modulates the human D1 dopamine receptor; actives 5.9% (n = 58,000); B-score at 10 µM; HEK293 D1, CRE-luciferase, dopamine EC30 potentiation; actives deviate in either direction;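 active = luminescence count or its row- and column-corrected plate score outside the 99.7% band of the plate's sample wells, on either side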
Target sequence (P21728 whole entry, looked up): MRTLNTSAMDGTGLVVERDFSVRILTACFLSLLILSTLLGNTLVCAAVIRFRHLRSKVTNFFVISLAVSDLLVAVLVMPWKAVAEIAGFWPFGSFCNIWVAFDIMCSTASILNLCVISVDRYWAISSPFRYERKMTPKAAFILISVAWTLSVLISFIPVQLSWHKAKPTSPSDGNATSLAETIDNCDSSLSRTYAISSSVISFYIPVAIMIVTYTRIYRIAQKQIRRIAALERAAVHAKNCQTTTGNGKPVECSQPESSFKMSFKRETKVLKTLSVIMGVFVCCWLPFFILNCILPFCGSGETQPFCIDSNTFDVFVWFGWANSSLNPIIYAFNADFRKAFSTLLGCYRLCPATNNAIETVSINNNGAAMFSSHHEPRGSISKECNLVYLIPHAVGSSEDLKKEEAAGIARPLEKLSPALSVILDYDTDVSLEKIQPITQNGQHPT
hDAT+cocaine = changed human dopamine transporter uptake under cocaine IC80. actives 1.3% (n = 110,000). B-score at 10 µM. AID 449768. LLC-PK1 hDAT cells, [14C]-dopamine uptake with cocaine IC80; actives deviate in either direction;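 active = Z score or B-score, a plate-position-corrected score, falls beyond the plate's 99.7% confidence bounds, in either direction; inactive = both scores lie inside the 99.7% bounds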;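 also: scored against the spread of the other compound wells on the same plate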
PostGolgi ctrl = inhibits growth of the yeast control strain | AID 738 | actives 5% (n = 98,000) | efflux-deficient yeast background strain, growth absorbance A615, 16 h | inhibition, % at 10 µM
Cav3 T inh = blocks human Cav3.2 T-type calcium channel; actives 4% (n = 100,000); O95180; B-score at 10 µM; AID 449739; Cav3.2-expressing cells, Fluo-4 calcium fluorescence FDSS; hits give low values;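 active = single-dose well whose peak fluorescence ratio is a statistical outlier from its plate by either plate-standardised score or position-corrected B-score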
PLAP activator = activators of human placental alkaline phosphatase; activation fold at 20 µM; actives 1.2% (n = 96,000); purified PLAP enzyme, luminescent substrate read-out; hits give high values; in the data active = activation fold above about 2
* hit, by the source's call; . = no result shown. Rule as the data show it, unless noted: active = inhibition above about 30%; inactive = the rest.

SMILES	PostGolgi yeast	D1 mod	hDAT+cocaine	PostGolgi ctrl	Cav3 T inh	PLAP activator
CCOc1ccc(CC(=O)NCc2cn3c(C)csc3n2)cc1	-2	1.2	0.2	-2	1.1	0.9
O=[N+]([O-])c1ccc(-c2cc(-c3ccncc3)nc3ccc4ccccc4c23)cc1	2	.	0.27	-4	-0.87	0.9
Cc1cc(C)c2nc(SCC(=O)N3CCCCC3)c(C#N)cc2c1	-6	0.43	0.027	3	.	0.9
COc1ccc(OC)c(-c2cc(C(=O)Nc3cc(C)on3)no2)c1	3	-0.16	-1.8	5	-0.27	0.9
CCn1cc(C(C)NC(=O)COc2ccc(Cl)cc2C)c(C)n1 (stereo not drawn)	-3	0.58	-0.085	8	0.53	1.3
CN(NS(=O)(=O)c1ccccc1)c1nc2ccccc2nc1C(F)(F)F	-1	.	-1	28	-4.2*	1.2
Cc1c(Cc2ccccc2)sc(N)c1C(N)=O	0	0.57	1.4	38*	-1.1	1.1
Cc1cc(C)n(C(=O)c2ccc(NC(=O)C3COc4ccccc4O3)cc2)n1 (stereo not drawn)	-18	0.016	0.38	33*	-5	1
COc1ccc(NC(=O)NCCN2CCN(c3cccc(Cl)c3)CC2)cc1	43*	-0.68	-0.22	42*	-1.6	1.2
O=C(NNc1ccccn1)C(=O)NNS(=O)(=O)c1ccc(Cl)cc1	3	.	.	31*	.	2.4*
O=C(Nc1ccccc1)c1ccc(-c2ccc(Br)cc2)o1	.	.	-0.39	.	-5.3*	.
O=Nc1c(O)n(Cc2ccc(Cl)c(Cl)c2)c2ccccc12	22	.	-0.091	59*	-2.3	1.1
Cc1cc(C)nc(N(C#N)Cc2cccc3ccccc23)n1	2	.	0.86	27	-5.2*	0.8
O=C(O)CC(c1cccc2ccccc12)n1cccc1 (stereo not drawn)	0	.	-1	-1	-0.81	1.1
COc1ccccc1NC(=O)CN1CCN(CC(=O)Nc2ccc(Cl)c(C(F)(F)F)c2)CC1	-2	-0.018	0.95	82*	-11*	1.5
CC(=O)Nc1cccc(-c2nnc(-c3ccccc3)o2)c1	2	0.038	-8.4*	-5	-0.54	0.8
CC(C)(CO)Nc1ccc([N+](=O)[O-])cc1[N+](=O)[O-]	-3	.	-2.6*	5	0.033	0.8
COc1ccc(C)cc1-n1nnnc1SCc1nc2ccccc2s1	-2	-0.32	.	35*	.	1
O=C(O)C1C2C=CC(C2)C1C(=O)OC1CC2CCC1C2 (stereo not drawn)	0	-4.9*	0.015	-3	0.52	1.1
O=C(NCCN1CCOCC1)c1cc(-c2ccc(F)cc2)on1	11	0.44	0.15	0	0.037	1.1
Cc1ccc(N(CC(=O)NCc2cccs2)S(=O)(=O)c2cccs2)cc1	3	-0.79	0.47	10	-1.3	0.8
CCC(C)NS(=O)(=O)c1ccc(OCC(=O)Nc2ccc(F)cc2F)cc1 (stereo not drawn)	.	.	0.24	.	-0.11	.
CC(C(=O)NC(=O)NC1CCCCC1)N1CCN(C(c2ccccc2)c2ccccc2)CC1 (stereo not drawn)	2	.	.	28	.	1.8
Cn1ncc(C#N)c1/N=C/N(Cc1ccccc1)Cc1ccccc1	2	-0.00043	1.2	35*	-8.4*	0.8
CCCC(C)NC(=O)c1nc(-c2ccccc2)n(-c2ccccc2)n1 (stereo not drawn)	-6	.	1.1	6	-4.9*	1.3
SMILES	PostGolgi yeast	D1 mod	hDAT+cocaine	PostGolgi ctrl	Cav3 T inh	PLAP activator
C=CCn1nnc2sc3c(c2c1=O)CCC(C)C3 (stereo not drawn)	4	.	-0.65	10	-0.11	1.3
CC1=C(C)C(=O)C(CCCCC#CCCCC#CCO)=C(C)C1=O	.	0.026	0.26	.	-4.1*	.
CCn1c(=N)n(CC(=O)C23CC4CC(CC(C4)C2)C3)c2ccccc21	2	-0.98	1	35*	-1	1.2
COc1cc(S(=O)(=O)N2CCOCC2)ccc1NC(=O)COC(=O)C12CC3CC(CC(C3)C1)C2	-10	0.43	1.1	35*	0.042	1
Cc1ccc(-n2nnnc2SCc2nnc(-c3ccccc3Br)o2)c(C)c1	-1	-0.62	-0.83	47*	-2.5	1.1
O=C(Nc1ccccc1)[C@@H]1CC=C[C@@H]2CCN(Cc3ccc(Cl)c(Cl)c3)C(=O)[C@@H]21	.	.	1.8	.	-2.3	.
CCCc1nc2ccccc2c(=O)n1/N=C/c1ccc(O)cc1O	7	2.3	-8.8*	19	-0.61	1.4
COCC(O)CSc1nc(C)[nH]c1[N+](=O)[O-] (stereo not drawn)	-1	.	-0.89	12	1.3	0.9
Cc1ccc(C(=O)NNC(=O)C2CCN(Cc3ccccc3)CC2)cc1	-5	.	0.79	-5	.	2.1*
Cc1ccc(OC(F)F)c(NC(=O)Nc2cccc(C(F)(F)F)c2)c1	-2	.	1.1	56*	0.055	0.7
CC1CCN(C(=O)CSc2nc3ccccc3c(=O)n2Cc2ccc3c(c2)OCO3)CC1	-6	.	1.3	43*	-4.9*	1.4
COc1cc(NC(=O)c2ccccc2)c(OC)cc1Cl	.	.	0.64	.	-0.76	.
COc1ccc(C(=O)NCCc2c[nH]c3ccccc23)cc1S(=O)(=O)N1CCOCC1	4	0.73	0.37	9	0.72	0.9
Cc1ccc2oc(C(Cl)(Cl)Cl)cc(=O)c2c1	3	.	0.2	13	0.23	1
O=C(CSc1ccccc1Cl)N1CCC(c2nc3ccccc3s2)CC1	13	.	-0.19	64*	-2.4	1.3
Clc1ccc(Nc2nc3ccccc3n3nnnc23)cc1	1	.	-0.051	26	-1.3	0.9
CCOc1ccc(N2CCCn3c2nc2c3c(=O)n(CCc3ccccc3)c(=O)n2C)cc1	.	-0.039	.	.	.	.
CC(C)c1ccccc1OCCNS(C)(=O)=O	-23	-0.33	0.17	12	-0.15	1.1
CCN(CC)C(=O)CSc1nc2nc(C)cc(C)c2c(=O)[nH]1	-4	.	0.14	7	0.36	1.3
O=C(Nc1ccccc1Cl)c1cccs1	-4	1.2	-0.77	20	0.51	0.8
O=C(COC(=O)c1ccccc1Oc1ccccc1)NC1CCS(=O)(=O)C1 (stereo not drawn)	8	0.38	-0.16	13	0.38	0.9
CC1=C(C(=O)OCc2ccccc2)C(c2ccc(C)o2)C2=C(CCCC2=O)N1 (stereo not drawn)	-4	-1.9	3.1	4	-3.3	1
O=C(Nc1ccc(OC(=O)c2ccco2)cc1)c1ccco1	-1	0.071	-1.2	0	0.16	.

High-throughput results from PubChem.
